LEDGF integ inh – blockers of LEDGF/p75-dependent integrase strand transfer – biochemical, TR-FRET, high throughput, primary screen; HIV-1 integrase (with human LEDGF/p75); TR-FRET IN-LEDGF/p75 DNA integration, Eu/Cy5; inhibition, % at 3.7 µM; hit rate 0.64% among 370,000;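 active means inhibition above the screen-wide mean plus 3 SD, cut at about 13% in these data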;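 further: signal is the Cy5 over europium emission ratio at 671 and 618 nm; 0% = plate median of compound wells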
PLC-gamma1 inh – PLC-gamma1 enzyme inhibitors, primary screen, biochemical, fluorescence, purified enzyme | 1-phosphatidylinositol 4,5-bisphosphate phosphodiesterase gamma-1 (Homo sapiens), P19174 | fluorogenic substrate | inhibition, % at 12.2 µM | hit rate 0.84% among 370,000 | AID 720700, 2013
UHRF1 binding – UHRF1 methylated DNA binding inhibitors, primary screen, counter-screen for MBD2 inhibitor project, biochemical, TR-FRET, human UHRF1, single concentration. UHRF1 binding to methylated oligo. inhibition, % at 4.4 µM. hit rate 0.75% among 370,000; in the data active means inhibition above about 21%;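 further: UHRF1 SRA domain binding a hemimethylated CpG hairpin DNA probe; 0% = median of test compound wells and 100% = reference inhibitor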
MBD2 inh – inhibitors of MBD2 binding to methylated DNA, primary screen, biochemical, TR-FRET, DNA-binding domain, human. hit rate 0.31% among 370,000. MBD2 binding to methylated oligonucleotide. AID 686964, 2013. inhibition, % at 4.4 µM; in the data active means inhibition above about 13%
Target sequence (Q9UBB5 whole entry, looked up, the tested form may be a part): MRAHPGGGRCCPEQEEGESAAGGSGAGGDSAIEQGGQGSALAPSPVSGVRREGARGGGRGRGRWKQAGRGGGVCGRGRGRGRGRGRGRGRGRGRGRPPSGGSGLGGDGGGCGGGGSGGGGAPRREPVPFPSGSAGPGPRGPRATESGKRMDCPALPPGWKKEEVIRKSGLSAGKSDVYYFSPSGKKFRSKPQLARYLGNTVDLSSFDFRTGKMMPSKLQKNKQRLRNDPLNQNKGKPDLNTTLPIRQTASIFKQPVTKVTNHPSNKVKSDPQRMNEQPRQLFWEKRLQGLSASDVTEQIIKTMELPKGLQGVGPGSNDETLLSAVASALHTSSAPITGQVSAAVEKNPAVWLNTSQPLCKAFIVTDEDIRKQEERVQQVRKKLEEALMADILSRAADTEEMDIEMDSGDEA
PLCb3 inh – human PLC-beta3 inhibitors, primary screen, biochemical, fluorescence; 1-phosphatidylinositol 4,5-bisphosphate phosphodiesterase beta-3 (Homo sapiens), Q01970; Purified PLC-beta3, fluorogenic substrate; inhibition, % at 12.2 µM; hit rate 0.18% among 370,000; AID 720704, 2013; in the data active means inhibition above about 11%;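 further: 0% = median of compound wells on plate and 100% = full blocker control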
PLCgamma1 ctr – PLC-gamma1 enzyme inhibitors, counter-screen for PLC-beta3 inhibitor project, biochemical, fluorescence; shares compounds with PLC-gamma1 inh; purified PLC-gamma1, fluorogenic substrate; inhibition, % at 12.3 µM; hit rate 3.1% among 3,300
PLCb3 confirm – PLC-beta3 inhibitor confirmation, biochemical, fluorescence, purified enzyme. shares compounds with PLC-gamma1 inh. fluorogenic substrate fluorescence. inhibition, % at 12.3 µM. hit rate 1% among 3,300. AID 743261, 2014; in the data active means inhibition above about 11%
IN multimer act – HIV-1 IN multimer formation enhancers, counter-screen for LEDGF/p75 integration inhibitor project, biochemical, TR-FRET; AID 1053131, 2014; hit rate 17% among 2,000; shares compounds with LEDGF integ inh; activation, % at 7.7 µM; TR-FRET HIV-1 integrase multimerization; in the data active means activation above about 8.9%
TRFRET interf – TR-FRET optical interference artefacts, confirmation, artefact control for LEDGF/p75-dependent integration inhibitor project, biochemical, HIV-1 IN multimerization | 2,000 tested, under 10 active | TR-FRET optical interference counterscreen | shares compounds with LEDGF integ inh | inhibition, % at 7.7 µM;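 active means inhibition above the mean over all tested compounds plus 3 SD, which no compound reached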;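 further: 0% = integrase with antibodies and DMSO and 100% = antibodies without integrase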
LEDGF integ conf – inhibitors of HIV-1 IN-LEDGF/p75 DNA integration, confirmation, biochemical, TR-FRET | shares compounds with LEDGF integ inh | TR-FRET LEDGF/p75-dependent HIV-1 integration | inhibition, % at 3.7 µM | hit rate 36% among 2,000 | AID 1053136, 2014; in the data active means inhibition above about 14%
Active calls of the source: *; nt = no result shown. A selection: hits, their analogues and other compounds. The true share with any hit is near 2.4%. Unless noted, no stated cut-off is given here; in the data, active means inhibition above about 9.5%; inactive means the rest.

SMILES | LEDGF integ inh | PLC-gamma1 inh | UHRF1 binding | MBD2 inh | PLCb3 inh | IN multimer act | TRFRET interf | LEDGF integ conf | others
CO[C@H]([C@H](C)/C=C/N(C)C=O)[C@@H](C)C(=O)CC[C@H](C)[C@H](O)[C@H](C)[C@H]1OC(=O)/C=C/C(C)=C/C[C@H](O)C[C@@H]2C=CC[C@@H](C[C@H](OC)[C@@]3(CO3)[C@@H](OC)C[C@@H](OC)[C@@H]1C)O2 | -3 | 0 | 1 | 0 | -1 | nt | nt | nt
CN(CC(=O)Nc1c(Cl)cccc1Cl)C(=O)C1CSC2(C)CCC(=O)N12 (stereo not drawn) | 1 | -1 | -1 | 1 | -4 | nt | nt | nt
CCCCC(=Nc1ccc(N)cc1)C1=C(O)C(C(=O)OC)C(C)(C)CC1=O (stereo not drawn) | 46* | -20 | 13 | -6 | -28 | 19* | -67 | 4
CCCCCCCOC(=O)C[N+](C)(C)CCOC1CC2CCC1(C)C2(C)C (stereo not drawn) | 1 | 9.9* | -1 | 4 | 1 | nt | nt | nt | PLCgamma1 ctr=-6;PLCb3 confirm=-11
COc1ccc(CC(=O)N/N=C(\C)CC(=O)Nc2ccc(N(C)C)cc2)cc1 | 2 | 2 | -7 | -7 | -5 | nt | nt | nt
CCN1CCCC1CNC(=O)Cn1nc(C)n2c(cc3cc(F)ccc32)c1=O (stereo not drawn) | 19* | -4 | 16 | 11 | -17 | 3 | -9 | -2
COc1ccc(CN2CN3Cc4ccc(C)cc4C3CS2(=O)=O)cc1 (stereo not drawn) | 0 | -6 | -2 | 3 | -7 | nt | nt | nt
COC(=O)C1=C(O)/C(=C\c2ccc(CNS(=O)(=O)c3ccccc3)o2)N=C1C | 23* | -61 | 5 | 0 | -65 | 7 | -33 | 18*
CC(=O)C1=C(O)C(=O)N(c2ccc(C(=O)O)cc2)C1c1ccccc1 (stereo not drawn) | -2 | -39 | 0 | -4 | -45 | nt | nt | nt
CCSCC1COC(c2cccn2Cc2ccc(C)cc2)=N1 (stereo not drawn) | -3 | -2 | -1 | 2 | -2 | nt | nt | nt
Cc1sc2ncnc(SCC(=O)N3CCCCC3)c2c1C | -3 | -2 | 0 | 3 | -5 | nt | nt | nt
COc1ccc(C(c2nnnn2Cc2cccs2)N2CCN(c3ccccc3F)CC2)cc1OC (stereo not drawn) | -1 | 11* | 5 | 2 | 14* | nt | nt | nt | PLCgamma1 ctr=5;PLCb3 confirm=4
Cc1ccc(-n2ncc3c(N4CCC(C(N)=O)CC4)ncnc32)c(C)c1 | 1 | 15* | 4 | -1 | 1 | nt | nt | nt | PLCgamma1 ctr=3;PLCb3 confirm=2
COc1ccc(-c2cc(C(=O)NN=Cc3ccc(C)s3)[nH]n2)cc1 | -4 | 5 | -3 | 7 | 0 | nt | nt | nt
Cc1ccc(Cn2nnc3c(=O)[nH]c(C4CCN(S(=O)(=O)c5cc(C)ccc5C)CC4)nc32)cc1 | 1 | 12* | 5 | 4 | 3 | nt | nt | nt | PLCgamma1 ctr=6;PLCb3 confirm=4
CCOC(=O)c1c2c(n(Cc3ccccc3)c1C)C(=O)C(=O)c1ccccc1-2 | 17* | 17* | 2 | -9 | 4 | 3 | -9 | 72* | PLCgamma1 ctr=36*;PLCb3 confirm=11*
Cc1noc(/C=C/c2ccco2)c1S(=O)(=O)N1CCC(C(=O)NCc2ccco2)CC1 | 33* | -17 | 1 | -8 | -22 | 3 | -9 | 1
Nn1cnnc1N/N=C/c1ccc(Cl)c([N+](=O)[O-])c1 | 44* | 12* | 10 | 3 | 5 | 1 | -3 | 7 | PLCgamma1 ctr=-4;PLCb3 confirm=-1
CCOC(=O)[C@]12CCC=C1N(Cc1ccccc1)C(=O)[C@H](CC(=O)NCCCCc1ccccc1)C2 | 0 | -1 | -3 | -1 | 3 | nt | nt | nt
Cc1nn(-c2ccccc2)c2sc(C(=O)NCCc3ccccc3)cc12 | -1 | -5 | -1 | -3 | -8 | nt | nt | nt
COc1ccc(Nc2ncc(C(=O)O)c3ccccc23)cc1 | -7 | -10 | 7 | 3 | -7 | nt | nt | nt
COCCCN1C(=O)[C@H](CC(=O)N2CCCCC2)[C@]2(C(=O)OC)CCCCC=C12 | 4 | 2 | 4 | 3 | 2 | nt | nt | nt
Clc1ccccc1OCCn1nnc2ccccc21 | 29* | 4 | -1 | -4 | -3 | 0 | -1 | -2
CCOC(=O)c1cnc2ccc(C)cc2c1NCCN1CCOCC1 | 44* | 11* | 3 | -4 | 0 | 1 | -4 | 1 | PLCgamma1 ctr=-10;PLCb3 confirm=-4
CC1=NN(c2ccccc2)C(=O)/C1=C/c1cccs1 | 46* | 25* | 18 | 10 | 16* | 3 | -11 | -1 | PLCgamma1 ctr=1;PLCb3 confirm=-1
SMILES | LEDGF integ inh | PLC-gamma1 inh | UHRF1 binding | MBD2 inh | PLCb3 inh | IN multimer act | TRFRET interf | LEDGF integ conf | others
CCC(=O)Nc1ccc(N2CCOCC2)c(S(=O)(=O)Nc2ccc(OC)cc2)c1 | -2 | -1 | 1 | -1 | -1 | nt | nt | nt
CC(C)C[C@@H](CN1CCC[C@H]1CN1C(=O)C(=O)NC[C@@H]1Cc1ccc(O)cc1)N1C[C@H](Cc2ccc(O)cc2)N(CCc2ccccc2)C(=O)C1=O | 73* | 0 | 3 | 3 | 0 | 3 | -16 | -10
Cc1nnc(N/N=C/c2ccc([N+](=O)[O-])cc2)n1N | 79* | 20* | 19 | -2 | 9 | 1 | -4 | -3 | PLCgamma1 ctr=8;PLCb3 confirm=8
CCC1CCc2sc(C(=O)O)cc2C1 (stereo not drawn) | 2 | 1 | 5 | 6 | -3 | nt | nt | nt
COc1cc(C2C(C#N)=C(N)Oc3cc(N)ccc32)cc(OC)c1OC (stereo not drawn) | 7 | -23 | -3 | -1 | -27 | nt | nt | nt
Nc1c2c(nc3ccccc13)CCCC2 | -1 | -3 | 2 | -2 | 0 | nt | nt | nt
CCOC(=O)N1CCN(C(=O)C[C@H]2C[C@@]3(C(=O)OC)C(=C[C@H](C(C)C)O[C@@H]3C3CC3)N(Cc3ccc(Cl)cc3Cl)C2=O)CC1 | 9 | 7 | 1 | -6 | 0 | nt | nt | nt
Cc1c(-c2cccc(Cl)c2)nc2ccccc2c1C(=O)OCC(=O)Nc1ccc2c(c1)OCO2 | -1 | -2 | -1 | -2 | -2 | nt | nt | nt
CC(=O)CCS(=O)(=O)c1ccc(NC(C)=O)cc1 | -2 | -1 | 3 | -1 | 0 | nt | nt | nt
Cn1cc(Cl)c(-c2n[nH]c(=S)n2-c2ccc(F)cc2)n1 | 28* | 4 | -1 | -1 | 3 | -1 | 4 | -6
Cc1ccc(NC2c3ncccc3C(=O)N2Cc2ccco2)c(C)c1 (stereo not drawn) | 20* | 1 | 12 | 2 | 0 | 0 | -2 | 6

Compound activity: PubChem, The Scripps Research Institute Molecular Screening Center
